Compounds without any hit were thinned out: in the full panel of roughly 83,000, 20% have a hit.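 The test compound was applied at a single concentration to cells in 96-well plates for 48 hours, and percent growth was recorded.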 Calls of active or inactive are those of the source. The calls were made as follows: active = growth percent below 10; inactive = the rest.
What was measured:
Test in all cases: NCI-60 one-dose screen, 48 h (100 = growth as untreated, 0 = no growth, -100 = all killed)
Settings in all cases: 10 µM unless noted
HCT-15 colon = test system: HCT-15 colon
HT29 colon = test system: HT29 colon
SNB-75 CNS = test system: SNB-75 CNS
SNB-19 CNS = test system: SNB-19 CNS
PC-3 prostate = test system: PC-3 prostate
SK-MEL-5 melanoma = test system: SK-MEL-5 melanoma
UACC-62 melanoma = test system: UACC-62 melanoma
LOX IMVI melanoma = test system: LOX IMVI melanoma
SK-MEL-28 melanoma = test system: SK-MEL-28 melanoma
SK-MEL-2 melanoma = test system: SK-MEL-2 melanoma
EKVX NSCLC = test system: EKVX NSCLC
SN12C renal = test system: SN12C renal
UO-31 renal = test system: UO-31 renal
TK-10 renal = test system: TK-10 renal
ACHN renal = test system: ACHN renal
CAKI-1 renal = test system: CAKI-1 renal
A498 renal = test system: A498 renal
CCRF-CEM leukemia = test system: CCRF-CEM leukemia
MOLT-4 leukemia = test system: MOLT-4 leukemia
U251 CNS = test system: U251 CNS

Measured: growth

COc1cc(/C=N/NC(=O)Cn2c(-c3ccc(C)o3)nc3ccccc32)ccc1OCc1ccccc1
inactive: HCT-15 colon 74.1% | HT29 colon 87.2% | SNB-75 CNS 83.2% | SNB-19 CNS 79.6% | PC-3 prostate 63.1% | SK-MEL-5 melanoma 76.6% | UACC-62 melanoma 77.8% | LOX IMVI melanoma 88.1% | SK-MEL-28 melanoma 99.1% | SK-MEL-2 melanoma 94.5% | EKVX NSCLC 75.2% | SN12C renal 95.4% | UO-31 renal 61.8% | TK-10 renal 93.4% | ACHN renal 85.4% | CAKI-1 renal 82.6% | A498 renal 78.5% | CCRF-CEM leukemia 80.6% | MOLT-4 leukemia 50.2%

CNC(=O)OC1C(O[C@H]2C[C@H]3[C@@H]4CC=C5C[C@@H](O)CC[C@]5(C)[C@H]4CC[C@]3(C)[C@H]2[C@H](C)C(=O)CCC(C)C)OCC(O)C1OC1OCC(O)C(O)C1OC(=O)c1ccc(OC)cc1 (stereo partly drawn)
inactive: HT29 colon 14.7% | SNB-75 CNS 18.4% | SNB-19 CNS 23.2% | EKVX NSCLC 30.1% | SN12C renal 59.9% | TK-10 renal 14% | ACHN renal 39.2%
active: HCT-15 colon 0.802% | PC-3 prostate -21.8% | SK-MEL-5 melanoma -27.9% | UACC-62 melanoma -27.6% | LOX IMVI melanoma -31.3% | SK-MEL-28 melanoma -53.3% | SK-MEL-2 melanoma -33.6% | CAKI-1 renal 0.834% | A498 renal -60.3% | CCRF-CEM leukemia -13.7% | MOLT-4 leukemia -40.2%

Cc1cc(Nc2c3ccccc3nc3ccccc23)ccc1NS(C)(=O)=O
inactive: HCT-15 colon 19.8% | HT29 colon 18.2% | SNB-75 CNS 51.3% | U251 CNS 27.1% | PC-3 prostate 33.2% | SK-MEL-5 melanoma 43.4% | UACC-62 melanoma 57% | LOX IMVI melanoma 28.3% | SK-MEL-28 melanoma 57.2% | SK-MEL-2 melanoma 40.7% | SN12C renal 39.6% | UO-31 renal 22.7% | TK-10 renal 56% | CAKI-1 renal 29% | A498 renal 24.2%
active: ACHN renal 9.04% | MOLT-4 leukemia 2.33%

O=S1(=O)NCCCN1CCNc1nccc(-c2c(-c3cccc(O)c3)nc3sccn23)n1
inactive: HCT-15 colon 95.5% | HT29 colon 56.2% | SNB-75 CNS 37.9% | U251 CNS 77.4% | PC-3 prostate 106% | SK-MEL-5 melanoma 74.2% | LOX IMVI melanoma 20.1% | SK-MEL-28 melanoma 24% | SK-MEL-2 melanoma 29.4% | EKVX NSCLC 141% | SN12C renal 43.4% | UO-31 renal 94.1% | TK-10 renal 121% | ACHN renal 50.5% | CAKI-1 renal 67.4% | A498 renal 98.9% | CCRF-CEM leukemia 60.1% | MOLT-4 leukemia 65.2%
active: UACC-62 melanoma -6.85%

CC1CCCN(CCCCOc2ccc(-c3ccc(C#N)cc3)cc2)C1 (stereo not drawn)
inactive: HCT-15 colon 56.4% | HT29 colon 14.6% | SNB-75 CNS 90.3% | U251 CNS 71.7% | PC-3 prostate 75.4% | SK-MEL-5 melanoma 46.2% | UACC-62 melanoma 89.8% | LOX IMVI melanoma 83.9% | SK-MEL-28 melanoma 100% | SK-MEL-2 melanoma 88.6% | EKVX NSCLC 88.9% | SN12C renal 89.3% | UO-31 renal 74.5% | TK-10 renal 80.6% | ACHN renal 111% | CAKI-1 renal 98.7% | A498 renal 82.4% | CCRF-CEM leukemia 59.4% | MOLT-4 leukemia 83.4%

O=C(Nc1ccccc1)c1cc2ccccc2s1
inactive: HCT-15 colon 63.9% | HT29 colon 104% | SNB-75 CNS 92.9% | U251 CNS 89.4% | PC-3 prostate 82% | SK-MEL-5 melanoma 56.7% | UACC-62 melanoma 67.1% | LOX IMVI melanoma 83.4% | SK-MEL-28 melanoma 107% | SK-MEL-2 melanoma 72.2% | EKVX NSCLC 85.5% | SN12C renal 91.4% | TK-10 renal 98.7% | ACHN renal 94.2% | CAKI-1 renal 78.8% | A498 renal 91.7% | CCRF-CEM leukemia 44.3%

COc1cc(C2CC(c3ccc(Cl)cc3)=NN2C=O)ccc1Oc1ccnc2cc(Cl)ccc12 (stereo not drawn)
active: SNB-75 CNS 7.19%
inactive: HCT-15 colon 85.7% | HT29 colon 58% | U251 CNS 72.5% | PC-3 prostate 66.8% | SK-MEL-5 melanoma 51% | UACC-62 melanoma 74.6% | LOX IMVI melanoma 74.2% | SK-MEL-28 melanoma 74.4% | EKVX NSCLC 59% | SN12C renal 77.3% | UO-31 renal 80.8% | TK-10 renal 83% | CAKI-1 renal 58.5% | A498 renal 62.6% | CCRF-CEM leukemia 68.8% | MOLT-4 leukemia 62%

C[C@@H]1CC2C3CCC4=CC(=O)C=C[C@]4(C)[C@@]3(Cl)[C@@H](O)C[C@]2(C)[C@@]1(OC(=O)c1ccco1)C(=O)CCl (stereo partly drawn)
inactive: HCT-15 colon 79.7% | HT29 colon 70.8% | SNB-75 CNS 86.3% | U251 CNS 85% | PC-3 prostate 49.9% | SK-MEL-5 melanoma 55% | UACC-62 melanoma 42% | LOX IMVI melanoma 61.6% | SK-MEL-28 melanoma 88.9% | SK-MEL-2 melanoma 76.6% | EKVX NSCLC 61.5% | SN12C renal 35.4% | UO-31 renal 30.5% | TK-10 renal 95.6% | CAKI-1 renal 62.2% | A498 renal 99% | CCRF-CEM leukemia 30% | MOLT-4 leukemia 31.5%

COc1cc(/C=C/c2cc(/C=C/c3ccc(O)c(OC)c3)n(C(=O)Nc3ccc(F)c(Cl)c3)n2)ccc1O
active: HCT-15 colon 6.64% | HT29 colon -33.6% | SNB-75 CNS -12.6% | U251 CNS -1.59% | PC-3 prostate -14.3% | SK-MEL-5 melanoma -73.9% | UACC-62 melanoma -37.4% | LOX IMVI melanoma -20.9% | SK-MEL-28 melanoma 7.89% | SK-MEL-2 melanoma -25% | EKVX NSCLC -17.7% | SN12C renal 2.06% | ACHN renal 5.73% | CAKI-1 renal -39.1% | A498 renal -13.6% | CCRF-CEM leukemia 0.872% | MOLT-4 leukemia -17.7%
inactive: TK-10 renal 24%

O=[N+]([O-])c1ccc(Sc2nc(Cl)nc(NC3CCCC3)n2)cc1
active: HCT-15 colon -92.4% [100 µM] | HT29 colon -72.6% [100 µM] | SNB-75 CNS -100% [100 µM] | PC-3 prostate -89.5% [100 µM] | SK-MEL-5 melanoma -90.3% [100 µM] | UACC-62 melanoma -97.4% [100 µM] | LOX IMVI melanoma -87.9% [100 µM] | SK-MEL-28 melanoma -97.8% [100 µM] | SK-MEL-2 melanoma -91.7% [100 µM] | SN12C renal -88.9% [100 µM] | UO-31 renal -83.7% [100 µM] | TK-10 renal -96.7% [100 µM] | ACHN renal -100% [100 µM] | CAKI-1 renal -91.4% [100 µM] | A498 renal -94.2% [100 µM] | MOLT-4 leukemia -30.1% [100 µM]

CNCCCn1c2c(c3ccc(Cl)cc3c1=O)C(=O)c1cc(OC)cnc1-2
inactive: SNB-75 CNS 14.7% | PC-3 prostate 38.6% | SK-MEL-5 melanoma 32.4% | UACC-62 melanoma 11% | SK-MEL-28 melanoma 72.2% | SK-MEL-2 melanoma 77.3% | EKVX NSCLC 63.8% | SN12C renal 39.7% | UO-31 renal 33.4% | TK-10 renal 54.2% | ACHN renal 19.8% | CAKI-1 renal 35.3% | A498 renal 20.5%
active: HCT-15 colon -57.6% | HT29 colon -80.5% | U251 CNS -86.5% | LOX IMVI melanoma -83.7% | CCRF-CEM leukemia -22.5% | MOLT-4 leukemia -29.9%

C[N+](C)(C)CCCCCCCCCC[N+](C)(C)C
inactive: HCT-15 colon 107% | SNB-75 CNS 89.3% | SNB-19 CNS 98.7% | U251 CNS 91.1% | PC-3 prostate 89.3% | SK-MEL-5 melanoma 97.4% | UACC-62 melanoma 91.7% | LOX IMVI melanoma 84.7% | SK-MEL-28 melanoma 104% | EKVX NSCLC 96.3% | SN12C renal 85.9% | UO-31 renal 96.1% | ACHN renal 112% | CAKI-1 renal 104% | A498 renal 123% | CCRF-CEM leukemia 72.4% | MOLT-4 leukemia 99.4%

C=CCOC(=O)C1=C(C)NC2=C(C(=O)CC(C)(C)C2)C1c1ccc(OC)cc1 (stereo not drawn)
inactive: HCT-15 colon 105% | HT29 colon 102% | SNB-75 CNS 81.2% | U251 CNS 103% | PC-3 prostate 88.3% | SK-MEL-5 melanoma 108% | UACC-62 melanoma 81.1% | LOX IMVI melanoma 102% | SK-MEL-28 melanoma 104% | SK-MEL-2 melanoma 95% | EKVX NSCLC 101% | SN12C renal 106% | UO-31 renal 85.2% | TK-10 renal 114% | ACHN renal 98.6% | CAKI-1 renal 80.8% | CCRF-CEM leukemia 97.4% | MOLT-4 leukemia 89.7%

COc1cc(OC)cc(-c2ccc(-c3ccc(C(=N)N)s3)s2)c1
active: HCT-15 colon -77.4% | HT29 colon -87.4% | SNB-75 CNS -91.5% | U251 CNS -90.1% | PC-3 prostate -83.9% | SK-MEL-5 melanoma -97.4% | UACC-62 melanoma -90.5% | LOX IMVI melanoma -71.6% | SK-MEL-28 melanoma -85.3% | SK-MEL-2 melanoma -85.4% | SN12C renal -69.5% | UO-31 renal -85.8% | TK-10 renal -88.7% | ACHN renal -76% | CAKI-1 renal -86.4% | A498 renal -80.9% | MOLT-4 leukemia -71.2%

Nc1c(C(=O)Nc2ccccc2)sc2nc3c(cc12)C(=O)CCC3
active: HT29 colon 4.34%
inactive: HCT-15 colon 27.2% | SNB-75 CNS 12.4% | PC-3 prostate 21.6% | SK-MEL-5 melanoma 25.7% | UACC-62 melanoma 44.1% | LOX IMVI melanoma 51.2% | SK-MEL-28 melanoma 58.7% | SK-MEL-2 melanoma 38.7% | EKVX NSCLC 84.6% | SN12C renal 59.8% | UO-31 renal 71.1% | TK-10 renal 63.6% | ACHN renal 49.7% | CAKI-1 renal 54.7% | A498 renal 37.3% | CCRF-CEM leukemia 16.8% | MOLT-4 leukemia 43.4%

CC(C)N(C(=S)SSC(=S)N(C(C)C)C(C)C)C(C)C
inactive: HCT-15 colon 97.7% | HT29 colon 88.1% | SNB-75 CNS 102% | U251 CNS 94.5% | PC-3 prostate 86.4% | SK-MEL-5 melanoma 109% | UACC-62 melanoma 105% | LOX IMVI melanoma 97.1% | SK-MEL-28 melanoma 100% | SK-MEL-2 melanoma 109% | EKVX NSCLC 110% | SN12C renal 101% | UO-31 renal 80.3% | TK-10 renal 100% | ACHN renal 98.2% | CAKI-1 renal 85.8% | A498 renal 97.8% | CCRF-CEM leukemia 87.5% | MOLT-4 leukemia 105%

O=C(N/N=C/c1ccc([N+](=O)[O-])o1)c1ccc(O)cc1
inactive: HCT-15 colon 42.9% | HT29 colon 17.1% | SNB-75 CNS 84.7% | U251 CNS 34% | PC-3 prostate 87.4% | UACC-62 melanoma 47.5% | LOX IMVI melanoma 12.9% | SK-MEL-28 melanoma 77.7% | SK-MEL-2 melanoma 24.1% | EKVX NSCLC 71.2% | SN12C renal 29.4% | UO-31 renal 84.7% | TK-10 renal 125% | ACHN renal 66.5% | CAKI-1 renal 88.3% | CCRF-CEM leukemia 34.6%
active: SK-MEL-5 melanoma 2.57%

Reference: PubChem BioAssay (NCI)
